Screens: PubChem BioAssay, several laboratories
Sampled rows, rich in hits. Any-hit rate of the full collection: about 32%.
CYP2C19 act: increases human CYP2C19 enzyme activity; AID 1025; 96,000 tested, under 10 active; activation factor at 5 µM; recombinant CYP2C19, luciferin-H EGE luminescence; stronger effect = higher value; 0 = fully inhibited enzyme, 1 = untreated enzyme; P33261;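 active = activation factor of at least 2 at 5 µM in the primary screen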
PostGolgi ctrl: yeast control strain growth, post-Golgi counter-screen. AID 738. 98,000 compounds, 5% hits. inhibition, % at 10 µM. efflux-deficient yeast background strain, growth absorbance A615, 16 h
PostGolgi yeast: growth inhibition of a yeast mutant, post-Golgi transport screen | inhibition, % at 10 µM | AID 739 | 98,000 compounds, 0.9% hits | post-Golgi transport phenotypic cell assay;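 also: yeast cells grown in 1536-well plates; yeast grown about 18 h at 30C before absorbance read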
CYP2C19 inhib: inhibitors of human CYP2C19. inhibition, % at 5 µM. CYP2C19 Supersomes, luciferin-H EGE luminescence, 30 min. P33261. 96,000 compounds, 21% hits. AID 778;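 active = CYP2C19 inhibition above a set limit at 5 µM in the primary screen, cut at about 50% in these data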
CYP2C9 inhib: inhibitors of human CYP2C9. inhibition, % at 5 µM. 96,000 compounds, 20% hits. P11712. CYP2C9 Supersomes, luciferin-H conversion, luminescence. AID 777;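 active = blocking of liver enzyme CYP2C9 beyond about 50% at 5 µM, limit read from the data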
Target sequence (P11712 whole entry, looked up): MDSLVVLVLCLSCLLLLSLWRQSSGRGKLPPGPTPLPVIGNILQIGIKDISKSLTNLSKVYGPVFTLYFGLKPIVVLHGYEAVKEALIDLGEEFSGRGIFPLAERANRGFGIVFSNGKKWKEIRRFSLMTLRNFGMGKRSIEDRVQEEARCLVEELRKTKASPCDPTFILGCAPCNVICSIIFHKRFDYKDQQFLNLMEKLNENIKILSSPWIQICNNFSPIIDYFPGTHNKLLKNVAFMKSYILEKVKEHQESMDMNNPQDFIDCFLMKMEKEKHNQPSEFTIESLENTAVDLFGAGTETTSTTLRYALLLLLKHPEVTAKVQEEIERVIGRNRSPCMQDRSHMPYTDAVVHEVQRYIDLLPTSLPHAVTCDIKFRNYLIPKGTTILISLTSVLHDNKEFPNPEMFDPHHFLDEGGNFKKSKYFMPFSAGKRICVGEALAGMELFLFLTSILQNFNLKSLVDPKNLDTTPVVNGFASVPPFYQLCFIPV
CYP2C9 activ: increases human cytochrome P450 2C9 activity; P11712; recombinant CYP2C9, luciferin-H conversion, luminescence; stronger effect = higher value; factor 1 = untreated enzyme, 0 = blocked; activation factor at 5 µM; 96,000 compounds, 1.4% hits;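 active = activation factor of 2 or more for CYP2C9 at a 5 µM dose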
Hits are given with their value; . = inactive; / = no result given. Rule as the data show it, unless noted: active = inhibition above about 30%; inactive = the rest.

SMILES	CYP2C19 act	PostGolgi ctrl	PostGolgi yeast	CYP2C19 inhib	CYP2C9 inhib	CYP2C9 activ
O=C(c1ccc2c(c1)OCCO2)N(c1ccccn1)C1CCCCC1	.	.	.	.	52	.
CC(=O)c1c(N)c(C#N)c(C)n1-c1ccc(Br)cc1	.	.	.	94.2	.	.
Cc1ccc(NC(=S)C2=C(O)c3ccccc3N(C)S2(=O)=O)cc1	.	.	.	.	100	.
Cn1c2ccccc2c2c(C(=O)N3CCN(c4ccccc4)CC3)cn(C3CCCC3)c(=O)c21	.	.	.	.	52	.
COc1ccc(N2CCN(C(=O)c3ccc(NS(=O)(=O)c4ccccc4)cc3)CC2)cc1	/	.	.	/	/	/
CCCc1c(O)nc(SCCN(CC)CC)n(C(=O)c2ccccc2)c1=O	.	.	.	.	.	.
COc1cccc(-c2cc(C(F)(F)F)nc(NCc3ccco3)n2)c1	/	32.7	.	/	/	/
C/C(CC(=O)NCCCN1CCOCC1)=N\NC(=O)COc1ccc(Cl)cc1	.	.	.	.	.	.
O=c1c2ccccc2nc(SCc2nc3ccccc3s2)n1Cc1ccco1	.	.	.	.	54.8	.
O=C(CCc1n[nH]c(=O)[nH]c1=O)N1CCOCC1	.	.	.	.	.	.
COC(=O)c1c(NC(=O)CSc2nnnn2-c2ccccc2)sc2c1CCCC2	.	.	.	.	72	.
O=C(c1ccccc1S(=O)(=O)NCC(O)COc1ccc([N+](=O)[O-])cc1)N1CCCCC1 (stereo not given)	.	.	.	.	.	.
CCOc1ccc(C(Nc2ccc(C)cc2)P2(=O)OCCC(C)O2)cc1 (stereo not given)	.	.	.	54	58	.
Cc1nc(CN2CCN(C(=O)c3ccc(C(C)(C)C)cc3)CC2)cs1	.	.	.	.	.	.
COc1ccc(N(CC(=O)Nc2ccc(S(=O)(=O)N3CCCCC3)cc2)S(C)(=O)=O)cc1OC	.	.	.	.	53	.
COc1ccc(CCNC(=O)c2cc(-c3cc(C)c(C)cc3O)n[nH]2)cc1OC	.	.	.	.	.	.
CCN(CCNC(=O)CS(=O)(=O)Cc1nc(-c2cccc(OC)c2)oc1C)c1ccccc1	.	.	.	78	87	.
CCN(C(=O)C1CCN(S(=O)(=O)c2ccc3c(c2)oc(=O)n3C)CC1)c1cccc(C)c1	.	.	.	.	.	.
CC(C)Cc1cc(C(=O)NCc2cccs2)no1	.	.	.	80	.	.
O=C(c1c[nH]c(C(=O)C(Cl)(Cl)Cl)c1)c1ccccc1Cl	.	.	.	.	72	.
CCn1c(CNC(=O)COc2ccc(C(C)C)cc2)nnc1SCC(=O)Nc1ccccc1C(C)C	.	43	.	.	.	.
COc1ccccc1CNc1ccc(N2CCOCC2)c(C(=O)O)c1	.	.	.	.	.	.
CCCNC(=O)CN1C(=O)NC2(CCCc3cc(OC)ccc32)C1=O (stereo not given)	.	.	.	.	.	.
O=C(NCc1cccs1)c1ccccc1	.	.	.	.	.	.
Cc1nc2ncnn2c(C)c1CCC(=O)NCCC1=CCCCC1	.	.	.	.	.	.
SMILES	CYP2C19 act	PostGolgi ctrl	PostGolgi yeast	CYP2C19 inhib	CYP2C9 inhib	CYP2C9 activ
CCOC(=O)/C(=N/Nc1ccc(C)cc1)S(=O)(=O)c1ccc(Cl)cc1	.	.	.	69	90	.
COc1cccc(CNC(=O)CCS(=O)(=O)c2cccc3nsnc23)c1	.	.	.	64	.	.
Cn1c(NC(=O)C2CCCO2)cc(=O)n(C)c1=O (stereo not given)	.	.	.	.	65.6	.
CCc1nnc(NC(=O)C(C)C)s1	.	.	.	.	.	.
CCNC(=S)N/N=C/c1cccs1	.	.	.	.	.	.
O=C(NNC(=S)Nc1ccc(F)cc1)c1ccccc1OC(F)F	.	.	.	.	58.4	.
COc1ccc(-c2cc(-c3ccc(Br)cc3)nc3ncnn23)cc1OC	.	.	.	.	55	.
CCn1c(SCC(=O)N2CCc3ccccc32)nnc1-c1ccncc1	.	.	.	62.8	.	.
CCn1c(Cn2nnc(-c3ccccc3)n2)nnc1SCC(=O)Nc1ccc(N(C)C)cc1	.	.	.	.	.	.
O=C1NC(=O)C(CC(=O)N(Cc2ccco2)C2(C(=O)NC3CCCC3)CCCCC2)N1 (stereo not given)	.	.	.	.	.	.
CCOc1ccc(NC(=O)CCN2CCN(S(=O)(=O)c3ccc(Cl)cc3)CC2)cc1	.	.	.	72.4	73.0	.
CC1CCN(CCc2nc3cc(NC(=O)NC4CCCCC4)ccc3n2C)CC1	.	.	.	.	.	.
COc1ccc(CN2CCN(S(=O)(=O)c3ccc(F)cc3)CC2)cc1OC	.	.	.	.	.	.
O=C(NC1CS(=O)(=O)CC1NCc1ccccc1)c1ccccc1 (stereo not given)	.	.	.	.	.	.
COc1nc(C#N)c(N2CCOCC2)o1	.	.	.	.	.	.
CCc1cccc(CC)c1-n1c(SCn2nnc3ccccc3c2=O)nnc1-c1cccnc1	.	.	.	96	93	.
CC(Sc1nnc2ccccn12)C(=O)Nc1ncc(Cl)cc1Cl (stereo not given)	.	.	.	.	.	.
COC(=O)C1=C(C)NC(C)=C(C(=O)OC)C1c1ccc(OC(=O)c2ccco2)cc1	.	.	.	.	57	.
Cc1ccc(S(=O)(=O)N2CCC(C(=O)NCCCN3CCCCCC3)CC2)cc1	.	.	.	.	.	.
COc1ccccc1C(=O)Nc1ccc(N2CCN(S(C)(=O)=O)CC2)cc1	.	.	.	53	.	.
CCC(CO)n1c(SCc2cc(=O)oc3cc(C)ccc23)nc2ccccc2c1=O (stereo not given)	.	46.6	41.2	96.9	98.1	.
COc1ccc2nc3c(cc2c1)c(NC(=O)c1cccs1)nn3CC(C)C	.	37	.	78	93	.
CCn1c(=O)cc(SCC(=O)Nc2ccc3c(c2)OCO3)c2ccccc21	.	.	.	71.3	.	.
O=C(Cn1[nH]c(=O)c2ccccc2c1=O)OCC(=O)N(Cc1ccccc1)Cc1ccccc1	.	.	.	.	.	.
CCc1c(C)nc(N)n2c(SCC(=O)N3CCCC(C)C3)nnc12 (stereo not given)	.	.	.	.	.	.
SMILES	CYP2C19 act	PostGolgi ctrl	PostGolgi yeast	CYP2C19 inhib	CYP2C9 inhib	CYP2C9 activ
C/C(CC(=O)Nc1ccccn1)=N\NC(=O)Cc1cccc2ccccc12	.	.	.	.	.	.
Cc1cccc(Nc2ccccc2C(=O)OCC(=O)NCc2ccco2)c1C	.	.	.	.	.	.
COC(=O)COc1ccc(S(=O)(=O)Nc2ccccc2SC)cc1	/	.	.	/	/	/
CC(C)n1c(-c2ccco2)csc1=Nc1cccnc1	.	.	.	65	60	.
Clc1ccsc1-c1csc(-c2cccnc2)n1	.	85	81	62	.	.
CN1CC(=O)NC1=NC(=O)c1ccc(Cl)c(S(=O)(=O)N2CCCCCC2)c1	.	.	.	.	.	.
CC(C)c1nnc(SCC(=O)NCCC2=CCCCC2)n1N	.	.	.	.	60	.
CCN(CC)S(=O)(=O)c1ccc(C)c(NC(=O)COC(=O)c2ccc(C)c(S(=O)(=O)N3CCOCC3)c2)c1	.	.	.	91.5	95.7	.
CCn1c(=S)ccc2ccc(OC)cc21	.	.	.	64	.	.
